In the library only some 10% were active in any assay of this set; here they are far more common.
hNpr1 antagonist: human Npr1 receptor antagonism; P16066; HEK293 hNpr1 GloSensor cGMP, ANP-stimulated luminescence; 1.6% of 76,000 active; Potency, µM (series often up to 46.3 µM), inactives show at the highest dose activity change, negative = inhibition, hits mostly inhibitors; calls by dose curve; also: % is scaled to controls: 0 for no effect and ±100 for the full control effect; nearly all actives have a fitted effect of over 60% in size
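Compound pre-incubated 30 min at room temperature on GloSensor-loaded HEK293 cells stably carrying hNpr1 and the pGS-40F cGMP biosensor. Stimulation uses hNppA at 0.1 nM final; luminescence is taken at baseline and 20 min post-agonist.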
FLuc inh-1: blocks purified firefly luciferase enzyme activity; purified P. pyralis luciferase, luminescence, biochemical; Potency, µM (doses to about 115 µM), usual class: inhibitors; 2.5% of 76,000 active; also: % is scaled to controls: 0 for no effect and ±100 for the full control effect; nearly all actives have a fitted effect of over 65% in size
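Inhibitors were tested against purified firefly luciferase in a biochemical, low-substrate format (both substrates at 10uM) and luminescence measured with a CCD imager.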
HEK293 tox: kills HEK 293 cells; 6.6% of 94,000 active; Potency, µM (highest dose often 115 µM), inactives show at the highest dose activity change, negative = cytotoxicity, most hits filed as inhibitors; HEK 293 viability, ATP luminescence (CellTiter-Glo), 48-72 h; AID 1345083; also: % is scaled to controls: 0 for no effect and ±100 for the full control effect; nearly all actives have a fitted effect of over 60% in size
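Cells seeded first (HEK 293, 250 cells/well), then compound added by pintool. Incubation ran 48 or 72 hr at 37 degree Celsius. CellTiter-Glo was added and luminescence imaged after 10 min at room temperature.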
3T3 cytotox: cytotoxic compounds in NIH 3T3 cells; NIH 3T3 viability, CellTiter-Glo ATP luminescence, 48-72 h; Potency, µM (titrated, usually from 96.7 µM), without a hit: at the highest dose activity change, negative = cytotoxicity, hits mostly inhibitors; 4.3% of 94,000 active; AID 1345082; also: % is scaled to controls: 0 for no effect and ±100 for the full control effect; nearly all actives have a fitted effect of over 55% in size
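Cytotoxicity was measured by CellTiter-Glo ATP luminescence after 48 or 72 h compound exposure at 37 °C. Mouse NIH 3T3 fibroblasts were seeded at 400 cells/well and dosed by 23 nL pin transfer.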
GPT2 inhibitor: inhibitors of human GPT2 alanine aminotransferase; Q8TD30; Recombinant GPT2, coupled pyruvate oxidase/HRP Amplex Red fluorescence; Potency, µM (titrated, usually from 57.7 µM), for the others: top-dose activity change, negative = inhibition, most hits filed as inhibitors; 0.25% of 100,000 active; also: % is scaled to controls: 0 for no effect and ±100 for the full control effect; nearly all actives have a fitted effect of over 60% in size
Target sequence (Q8TD30 whole entry, looked up): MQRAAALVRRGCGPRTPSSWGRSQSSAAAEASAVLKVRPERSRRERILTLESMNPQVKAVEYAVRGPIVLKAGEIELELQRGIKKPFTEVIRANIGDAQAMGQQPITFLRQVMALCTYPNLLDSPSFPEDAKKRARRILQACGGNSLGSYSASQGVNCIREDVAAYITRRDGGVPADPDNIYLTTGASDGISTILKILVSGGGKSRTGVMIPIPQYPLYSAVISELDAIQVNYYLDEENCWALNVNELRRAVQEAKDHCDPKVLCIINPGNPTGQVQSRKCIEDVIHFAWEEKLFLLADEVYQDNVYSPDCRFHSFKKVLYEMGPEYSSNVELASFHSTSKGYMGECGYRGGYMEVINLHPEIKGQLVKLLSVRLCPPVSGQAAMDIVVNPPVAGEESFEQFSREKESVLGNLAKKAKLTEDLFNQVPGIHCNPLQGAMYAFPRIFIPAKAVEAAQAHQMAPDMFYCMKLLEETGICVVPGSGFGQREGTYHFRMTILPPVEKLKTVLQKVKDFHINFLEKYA
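Fluorescence of coupled pyruvate oxidase/HRP/Amplex Red system (50uM Amplex, 30 min, dark) reports pyruvate formed by GPT2. Enzyme reaction: 10ng/uL GPT2, 2mM L-alanine, 250uM a-KG, 30 min room temperature, pH 7.5; 50uM AOA control.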
FLuc SDR no ATP: stabilizes firefly luciferase without ATP. shares compounds with FLuc inh-1. Purified FLuc-C-HiBiT, Nano-Glo HiBiT luminescence, no ATP. Potency, µM (series often up to 32.7 µM), inactives show at the highest dose activation (signal gain), most hits filed as activators. 7.8% of 1,300 active; also: nearly all actives have a fitted effect of over 55% in size
FLuc SDR ATP: firefly luciferase binding stabilization, ATP added; purified FLuc-C-HiBiT + ATP, HiBiT complementation luminescence; AID 1963319; shares compounds with FLuc inh-1; Potency, µM (top dose mostly 32.7 µM), for the others: at the top dose activation (gain of signal), hits mostly activators; 8.7% of 1,300 active;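 also: signal reports ligand binding via conformational change of the enzyme rather than luciferase catalysis; % of control where 0% means no effect; nearly all actives have a fitted effect of over 55% in size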
FLuc inh-2: blocks firefly luciferase enzymatic activity | shares compounds with FLuc inh-1 | purified FLuc-C-HiBiT enzyme, luciferin luminescence | Potency, µM (doses to about 32.7 µM), for inactives: at the highest dose activity change, negative = inhibition, most hits filed as inhibitors | 42% of 1,300 active | AID 1963320; also: % is scaled to controls: 0 for no effect and ±100 for the full control effect; nearly all actives have a fitted effect of over 70% in size
Numbers without * were called inactive; [ ] = dose if it differs, or a comment. Unless noted, calls follow the shape of the dose curve; as a rule, active = well fitted curve in the direction sought with a large enough effect; inconclusive = small, poorly fitted or top-dose-only effect, or another doubt; inactive = no such curve, though single readings can be large; an effect the other way counts as inactive or inconclusive. Potency is read from the fitted curve at half-maximal effect.

For CS(=O)(=O)c1ccc(CN2CCOC[C@H]2c2ncc(-c3ccc(Cl)cc3)[nH]2)cc1 the results were hNpr1 antagonist -10.0%[70.6 µM], FLuc inh-1 inactive, HEK293 tox -29.7%[172 µM], 3T3 cytotox inconclusive and GPT2 inhibitor inactive.
Screening Cc1cnc(CCNC(=O)Nc2ccc3c(c2)OCCO3)n1Cc1ccc(F)cc1 returned hNpr1 antagonist -29.3%, FLuc inh-1 14.1µM*, HEK293 tox 39.8µM*, 3T3 cytotox -18.7%, GPT2 inhibitor 1.9%, FLuc SDR no ATP 18.7%, FLuc SDR ATP 15.1% and FLuc inh-2 inconclusive.
O=C(NC[C@H]1Cn2cc(-c3ccc4c(c3)OCCCO4)nc2CO1)c1ccc2c(c1)OCO2 was read as hNpr1 antagonist -17.1%, FLuc inh-1 10µM*, HEK293 tox inconclusive, 3T3 cytotox -24.9%, GPT2 inhibitor 0.9%, FLuc SDR no ATP inconclusive, FLuc SDR ATP inconclusive and FLuc inh-2 inconclusive.
COc1ncc(-c2ccnc(-c3nnc(C)n3CCN3CCOCC3)c2)cn1 was read as hNpr1 antagonist 7.3%[70.6 µM], FLuc inh-1 inactive, HEK293 tox -0.4%[172 µM], 3T3 cytotox inconclusive and GPT2 inhibitor -4.7%[88.5 µM].
Screening CCc1ccc(-c2nc(CSCC(=O)NCc3ccc(C)cc3)c(C)o2)cc1 returned FLuc SDR no ATP 19.4%, FLuc SDR ATP 12.2% and FLuc inh-2 inconclusive.
`CCCNc1cc(N2CCC(CCC(=O)O)CC2)ncn1` gave hNpr1 antagonist 3.4%, FLuc inh-1 39.8µM*, HEK293 tox 4.4%, 3T3 cytotox 2.2%, GPT2 inhibitor inactive, FLuc SDR no ATP 15.2%, FLuc SDR ATP 9.89µM* and FLuc inh-2 7.85µM*.
CC(C)NC(=O)N1CCOc2ccc(CCC(=O)NCCc3cccnc3)cc2C1 was read as hNpr1 antagonist -2.7%, FLuc inh-1 inactive, HEK293 tox -19.6%, 3T3 cytotox -10.1% and GPT2 inhibitor 3.7%.
For COc1ccccc1CNC(=O)C1CCN(C(=O)c2ncn3c2COC(c2ccccc2)C3)CC1 (stereo unspecified) the results were hNpr1 antagonist -3.0%, FLuc inh-1 12.6µM*, HEK293 tox -4.5%, 3T3 cytotox inactive, GPT2 inhibitor -3.2%, FLuc SDR no ATP 10.6%, FLuc SDR ATP inconclusive and FLuc inh-2 6.24µM*.
For c1ccc2sc(-c3cc4c(c(OC5CCOC5)c3)OCCN(Cc3cccn3-c3nccs3)C4)nc2c1 (stereo unspecified) the results were FLuc SDR no ATP 14.2%, FLuc SDR ATP 10.8% and FLuc inh-2 -3.0%.
Screening CSc1ccc(-c2ccc3c(c2)C(=O)N2CC[C@H](NC(=O)c4cccs4)[C@H]2C(=O)N3)cc1 returned hNpr1 antagonist -14.6%, FLuc inh-1 6.31µM*, HEK293 tox -15.3%, 3T3 cytotox -20.1%, GPT2 inhibitor inactive, FLuc SDR no ATP 17.5%, FLuc SDR ATP 11.6% and FLuc inh-2 inconclusive.
Screening CCOc1cc(CN2CCCC(COc3ccccc3C(=O)N3CCCC3)C2)ccc1O (stereo unspecified) returned HEK293 tox inactive, 3T3 cytotox -8.3% and GPT2 inhibitor 1.3%.
Screening CCC(=O)N1CCc2nc(N3CCN(C(=O)CCOC)CC3)sc2C1 returned hNpr1 antagonist 2.9%, FLuc inh-1 inactive, HEK293 tox -2.8%, 3T3 cytotox -15.0% and GPT2 inhibitor 2.7%.
For O=C(c1ccc2cc[nH]c2c1)N1CCC(c2noc(C3CC3)n2)C1 (stereo unspecified) the results were hNpr1 antagonist -2.2%, FLuc inh-1 inactive, HEK293 tox inconclusive, 3T3 cytotox -11.0% and GPT2 inhibitor inactive.
Screening COc1ccccc1N1CCN(C(=O)C[C@@H]2CCNC[C@@H]2Cc2cc(-c3ccc(C(C)(C)C)cc3)on2)CC1 returned hNpr1 antagonist -1.3%, FLuc inh-1 inactive, HEK293 tox inconclusive, 3T3 cytotox inconclusive and GPT2 inhibitor -17.8%.
For O=C(NC[C@H]1O[C@@H]2C[C@@H](CC(=O)N3CCOCC3)O[C@@H]2[C@@H]1O)Nc1cccs1 the results were hNpr1 antagonist -2.0%[70.6 µM], FLuc inh-1 inactive, HEK293 tox -0.2%[172 µM], 3T3 cytotox -1.5%[174 µM] and GPT2 inhibitor inactive.
For COC(=O)c1cccc(NC(=O)C2CCc3sc(C(=O)N4CCOCC4)cc3C2)c1 (stereo unspecified) the results were hNpr1 antagonist -21.5%, FLuc inh-1 inactive, HEK293 tox inconclusive, 3T3 cytotox inconclusive and GPT2 inhibitor inactive.
CCCn1c(C)cnc1CC1CCN(S(=O)(=O)c2cccs2)CC1 was read as hNpr1 antagonist -3.1%, FLuc inh-1 inactive, HEK293 tox inconclusive, 3T3 cytotox inconclusive and GPT2 inhibitor -4.6%.
COc1cccc(CCC2CCCN(C3CCN(Cc4cccnc4)CC3)C2)c1 (stereo unspecified) was read as hNpr1 antagonist 0.0%, FLuc inh-1 inactive, HEK293 tox inconclusive, 3T3 cytotox -26.0% and GPT2 inhibitor inactive.
`O=C(O)c1ccnc(-c2ccnc(NCCN3CCCCC3=O)n2)c1` gave hNpr1 antagonist -3.1%, FLuc inh-1 1.41µM*, HEK293 tox inactive, 3T3 cytotox -3.8%, GPT2 inhibitor inactive[11.5 µM], FLuc SDR no ATP 19.5%, FLuc SDR ATP 11.1µM* and FLuc inh-2 inconclusive.
For CCCCc1cc(C[C@H]2CNCC[C@H]2CC(=O)NCc2ccc(F)cc2)no1 the results were hNpr1 antagonist inconclusive, FLuc inh-1 inactive, HEK293 tox inconclusive, 3T3 cytotox inconclusive and GPT2 inhibitor inactive.
`CC(CCc1ccccc1)NC(=O)c1ccc(Cn2ccn3nc4c(c3c2=O)CCCC4)cc1` (stereo unspecified) gave hNpr1 antagonist -17.3%, FLuc inh-1 inactive, HEK293 tox inconclusive, 3T3 cytotox inconclusive and GPT2 inhibitor inactive.
CN(C)c1ccc(-c2nnc([C@H]3CCN(CC4CC4)C3)o2)cc1 was read as hNpr1 antagonist 7.8%[70.6 µM], FLuc inh-1 inactive, HEK293 tox -19.9%[172 µM], 3T3 cytotox -0.5%[138 µM] and GPT2 inhibitor inactive.
Screening Cn1cc(CN2CCc3nc(C(=O)Nc4ccccc4)oc3CC2)cn1 returned FLuc SDR no ATP 23.1%[49.3 µM], FLuc SDR ATP 17.0%[49.3 µM] and FLuc inh-2 inconclusive.
Screening Cn1ccnc1CN1C(=O)CO[C@H](c2ccc(NC(=O)Nc3ccccc3)cc2)[C@H]1CO returned hNpr1 antagonist -0.3%, FLuc inh-1 10µM*, HEK293 tox -3.9%, 3T3 cytotox 1.9%, GPT2 inhibitor 1.4%, FLuc SDR no ATP 17.8%, FLuc SDR ATP 13.4% and FLuc inh-2 inconclusive.

Bioassay records from PubChem.
